Data on four molecules can be found in PubChem BioAssay (EPA / NIEHS).

Activity calls are given as the source filed them. Rule for the calls: active = hit-call score of the fitted dose curve at least 0.9, where 1 is the maximum; inactive = score below 0.9.

Holding throughout (settings): mRNA level, 48 h; actives raise or lower the signal
Read-out in assay [1]: matrix metalloproteinase-10 (MMP10), MMP10 (gene 4319)
Briefly: LTEA_HepaRG_MMP10: Life Technologies and Expression Analysis (LTEA) Assay for matrix metalloproteinase-10 (MMP10) using HepaRG (AID 2283517). Put shortly:
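HepaRG, collagen I, ~100,000 cells/well; serum-free induction medium; 48 h exposure, duplicate, 8-pt half-log to 100 uM, 0.5% DMSO. Readout: TaqMan qRT-PCR, normalized to ACTB/GAPDH/POLR2A; bidirectional fit vs DMSO.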

Read-out in a further assay: MYC, MYC (gene 4609)
The experiment in a line: LTEA_HepaRG_MYC: Life Technologies and Expression Analysis (LTEA) Assay for MYC using HepaRG (AID 2283518). Put shortly: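 Differentiated human HepaRG cells, plated 48 h then switched to serum-free induction medium, were exposed in duplicate for 48 h to 8-point half-log series up to 100 uM in 0.5% DMSO. MYC mRNA measured by qRT-PCR, normalized to ACTB/GAPDH/POLR2A.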

Read-out in assay [2]: matrix metalloproteinase-3 (MMP3), MMP3 (gene 4314)
The experiment in a line: LTEA_HepaRG_MMP3: Life Technologies and Expression Analysis (LTEA) Assay for matrix metalloproteinase-3 (MMP3) using HepaRG (AID 2283519). Put shortly: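 Differentiated human HepaRG cells, plated 48 h on collagen I, were exposed in duplicate for 48 h in serum-free induction medium to eight half-log concentrations up to 100 uM in 0.5% DMSO. MMP3 mRNA was quantified by TaqMan qRT-PCR, normalised to ACTB, GAPDH and POLR2A.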

Read-out in assay [3]: Paternally Expressed 10 (PEG10), PEG10 (gene 23089)
The experiment in a line: LTEA_HepaRG_PEG10: Life Technologies and Expression Analysis (LTEA) Assay for Paternally Expressed 10 (PEG10) using HepaRG (AID 2283520). Put shortly: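 Chemicals tested on HepaRG cells for 48 h, highest concentration 100 uM. PEG10 expression assessed by qRT-PCR relative to DMSO control.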

Read-out in assay [4]: Protein phosphatase 2A (PPP2R4), PTPA (gene 5524)
Briefly: LTEA_HepaRG_PPP2R4: Life Technologies and Expression Analysis (LTEA) Assay for Protein phosphatase 2A (PPP2R4) using HepaRG (AID 2283522). Put shortly:
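Gene-expression endpoint in HepaRG hepatic cells: 48 h treatment across eight half-log concentrations up to 100 uM in 0.5% DMSO. PPP2R4 mRNA by qRT-PCR, normalized to three endogenous control genes.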

Read-out in assay [5]: Phosphatase and tensin (PTEN), PTEN (gene 5728)
Briefly: LTEA_HepaRG_PTEN: Life Technologies and Expression Analysis (LTEA) Assay for Phosphatase and tensin (PTEN) using HepaRG (AID 2283523). Put shortly:
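Differentiated human HepaRG cells, plated 48 h then switched to serum-free induction medium, were exposed in duplicate for 48 h to eight half-log concentrations up to 100 uM in 0.5% DMSO. PTEN mRNA measured by TaqMan qRT-PCR, normalized to ACTB/GAPDH/POLR2A, bidirectional fit versus DMSO.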

Read-out in assay [6]: Pyruvate Dehydrogenase Kinase 4 (PDK4), PDK4 (gene 5166)
The experiment in a line: LTEA_HepaRG_PDK4: Life Technologies and Expression Analysis (LTEA) Assay for Pyruvate Dehydrogenase Kinase 4 (PDK4) using HepaRG (AID 2283525). Put shortly: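 Differentiated human HepaRG cells, pre-cultured 48 h, were exposed in duplicate for 48 h in serum-free induction medium to eight half-log concentrations up to 100 uM in 0.5% DMSO. PDK4 mRNA was quantified by qRT-PCR, normalized to ACTB, GAPDH and POLR2A, bidirectional fitting versus DMSO.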

Read-out in assay [7]: NAD(P)H dehydrogenase [quinone] 1 (NQO1), NQO1 (gene 1728)
The experiment in a line: LTEA_HepaRG_NQO1: Life Technologies and Expression Analysis (LTEA) Assay for NAD(P)H dehydrogenase [quinone] 1 (NQO1) using HepaRG (AID 2283526). Put shortly: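 Human HepaRG hepatic cells received chemicals for 48 h in serum-free induction medium with 0.5% DMSO, up to 100 uM. Expression was assessed by TaqMan qRT-PCR against housekeeping controls and fitted bidirectionally against DMSO.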

Read-out in assay [8]: Nuclear factor erythroid 2-related factor 2 (Homo sapiens) (UniProt Q16236)
The experiment in a line: LTEA_HepaRG_NFE2L2: Life Technologies and Expression Analysis (LTEA) Assay for Nuclear factor erythroid 2-related factor 2 (NFE2L2) Transcription Factor using HepaRG (AID 2283527).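 Note: TaqMan qRT-PCR transcript level normalised to ACTB GAPDH and POLR2A housekeeping genes.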 Put shortly:
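Differentiated human HepaRG cells in serum-free induction medium were exposed for 48 h to eight concentrations (top 100 uM, half-log dilutions, 0.5% DMSO), in duplicate. NFE2L2 mRNA was quantified by TaqMan qRT-PCR, normalized to ACTB, GAPDH and POLR2A, with bidirectional fitting versus DMSO.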

Read-out in assay [9]: Signal transducer and activator of transcription 3 (Homo sapiens) (UniProt P40763)
The experiment in a line: LTEA_HepaRG_STAT3: Life Technologies and Expression Analysis (LTEA) Assay for Signal transducer and activator of transcription (STAT3) using HepaRG (AID 2283529). Put shortly:
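Differentiated human HepaRG cells in serum-free induction medium were exposed in duplicate for 48 h to eight half-log concentrations up to 100 uM in 0.5% DMSO. STAT3 mRNA was quantified by TaqMan qRT-PCR, normalized to ACTB, GAPDH and POLR2A, and fitted bidirectionally against DMSO.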

Read-out in assay [10]: solute carrier (SLCO1B1), SLCO1B1 (gene 10599)
The experiment in a line: LTEA_HepaRG_SLCO1B1: Life Technologies and Expression Analysis (LTEA) Assay for solute carrier (SLCO1B1) using HepaRG (AID 2283530). Put shortly:
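Differentiated human HepaRG cells, plated 48 h, switched to serum-free induction medium and exposed in duplicate for 48 h to 8 half-log concentrations (top 100 uM) in 0.5% DMSO. SLCO1B1 mRNA by TaqMan qRT-PCR, normalized to ACTB/GAPDH/POLR2A.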

Read-out in assay [11]: sulfotransferase 2A1 (SULT2A1), SULT2A1 (gene 6822)
Briefly: LTEA_HepaRG_SULT2A1: Life Technologies and Expression Analysis (LTEA) Assay for sulfotransferase 2A1 (SULT2A1) using HepaRG (AID 2283531). Put shortly: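 Differentiated human HepaRG cells in serum-free induction medium were exposed for 48 h to eight half-log concentrations (top 100 uM, 0.5% DMSO). SULT2A1 mRNA was measured by qRT-PCR, normalized to ACTB, GAPDH and POLR2A, and fitted bidirectionally against DMSO.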

Read-out in assay [12]: Transforming Growth Factor (TGFA), TGFA (gene 7039)
The experiment in a line: LTEA_HepaRG_TGFA: Life Technologies and Expression Analysis (LTEA) Assay for Transforming Growth Factor (TGFA) using HepaRG (AID 2283532). Put shortly: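 Differentiated human HepaRG cells, plated 48 h then switched to serum-free induction medium, were exposed in duplicate for 48 h to 8-point half-log series from 100 uM in 0.5% DMSO. TGFA mRNA measured by qRT-PCR, normalized to ACTB/GAPDH/POLR2A, bidirectional fit versus DMSO.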

Read-out in assay [13]: Transforming Growth Factor (TGFB1), TGFB1 (gene 7040)
Briefly: LTEA_HepaRG_TGFB1: Life Technologies and Expression Analysis (LTEA) Assay for Transforming Growth Factor (TGFB1) Transporter using HepaRG (AID 2283533). Put shortly: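 Differentiated human HepaRG cells in serum-free induction medium were exposed in duplicate for 48 h to eight concentrations (top 100 uM, half-log steps, 0.5% DMSO). TGFB1 mRNA was quantified by qRT-PCR, normalized to ACTB, GAPDH, POLR2A, and fitted bidirectionally against DMSO.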

Read-out in a further assay: TIMP1, TIMP1 (gene 7076)
The experiment in a line: LTEA_HepaRG_TIMP1: Life Technologies and Expression Analysis (LTEA) Assay for TIMP1 using HepaRG (AID 2283534).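 Note: TaqMan qRT-PCR signal normalized to ACTB GAPDH and POLR2A housekeeping genes.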 Put shortly: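 Differentiated human HepaRG cells in serum-free induction medium were exposed 48 h to chemicals (8 half-log concentrations, top 100 uM, 0.5% DMSO). TIMP1 mRNA was quantified by TaqMan qRT-PCR, normalized to ACTB/GAPDH/POLR2A; bidirectional fit versus DMSO.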

Read-out in assay [14]: Tumor necrosis factor receptor 1 (TNFRSF1A), TNFRSF1A (gene 7132)
The experiment in a line: LTEA_HepaRG_TNFRSF1A: Life Technologies and Expression Analysis (LTEA) Assay for Tumor necrosis factor receptor 1 (TNFRSF1A) using HepaRG (AID 2283535). Put shortly: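 Differentiated human HepaRG cells were exposed in duplicate for 48 h in serum-free induction medium to eight concentrations (top 100 uM, half-log steps, 0.5% DMSO). TNFRSF1A mRNA was quantified by qRT-PCR, normalized to ACTB, GAPDH and POLR2A, then fitted bidirectionally against DMSO.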

Read-out in assay [15]: succinate dehydrogenase complex iron sulfur subunit B (SDHB), SDHB (gene 6390)
The experiment in a line: LTEA_HepaRG_SDHB: Life Technologies and Expression Analysis (LTEA) Assay for succinate dehydrogenase complex iron sulfur subunit B (SDHB) using HepaRG (AID 2283528). Put shortly:
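HepaRG, 48 h exposure, 8-pt half-log series from 100 uM in 0.5% DMSO, duplicates. Readout: SDHB mRNA by Fluidigm qRT-PCR vs housekeeping genes; bidirectional fit relative to DMSO.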

Read-out in assay [16]: solute carrier (SLC22A1), SLC22A1 (gene 6580)
The experiment in a line: LTEA_HepaRG_SLC22A1: Life Technologies and Expression Analysis (LTEA) Assay for solute carrier (SLC22A1) using HepaRG (AID 2283524). Put shortly:
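Human HepaRG cells were plated 48 h, switched to serum-free induction medium, then exposed in duplicate for 48 h to 8-point half-log series from 100 uM in 0.5% DMSO. SLC22A1 mRNA measured by qRT-PCR, normalized to ACTB/GAPDH/POLR2A, fitted bidirectionally versus DMSO.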

Nuclear factor erythroid 2-related factor 2 (Homo sapiens), sequence (Q16236 whole entry, looked up): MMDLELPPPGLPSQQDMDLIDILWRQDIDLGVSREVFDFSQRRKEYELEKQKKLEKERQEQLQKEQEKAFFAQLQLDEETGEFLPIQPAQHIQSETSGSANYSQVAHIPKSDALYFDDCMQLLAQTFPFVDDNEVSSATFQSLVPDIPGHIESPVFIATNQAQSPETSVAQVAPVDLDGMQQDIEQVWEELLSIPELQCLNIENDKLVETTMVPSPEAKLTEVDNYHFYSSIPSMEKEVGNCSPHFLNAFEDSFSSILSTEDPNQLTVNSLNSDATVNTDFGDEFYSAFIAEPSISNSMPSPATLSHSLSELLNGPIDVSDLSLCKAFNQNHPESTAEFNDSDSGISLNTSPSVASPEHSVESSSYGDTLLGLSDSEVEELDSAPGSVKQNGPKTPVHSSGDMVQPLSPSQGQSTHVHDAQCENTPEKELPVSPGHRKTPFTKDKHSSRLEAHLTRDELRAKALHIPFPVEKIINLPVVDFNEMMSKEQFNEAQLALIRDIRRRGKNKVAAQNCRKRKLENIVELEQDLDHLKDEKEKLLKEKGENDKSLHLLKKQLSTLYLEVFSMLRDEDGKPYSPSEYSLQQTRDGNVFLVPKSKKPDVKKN
Signal transducer and activator of transcription 3 (Homo sapiens), sequence (P40763 whole entry, looked up): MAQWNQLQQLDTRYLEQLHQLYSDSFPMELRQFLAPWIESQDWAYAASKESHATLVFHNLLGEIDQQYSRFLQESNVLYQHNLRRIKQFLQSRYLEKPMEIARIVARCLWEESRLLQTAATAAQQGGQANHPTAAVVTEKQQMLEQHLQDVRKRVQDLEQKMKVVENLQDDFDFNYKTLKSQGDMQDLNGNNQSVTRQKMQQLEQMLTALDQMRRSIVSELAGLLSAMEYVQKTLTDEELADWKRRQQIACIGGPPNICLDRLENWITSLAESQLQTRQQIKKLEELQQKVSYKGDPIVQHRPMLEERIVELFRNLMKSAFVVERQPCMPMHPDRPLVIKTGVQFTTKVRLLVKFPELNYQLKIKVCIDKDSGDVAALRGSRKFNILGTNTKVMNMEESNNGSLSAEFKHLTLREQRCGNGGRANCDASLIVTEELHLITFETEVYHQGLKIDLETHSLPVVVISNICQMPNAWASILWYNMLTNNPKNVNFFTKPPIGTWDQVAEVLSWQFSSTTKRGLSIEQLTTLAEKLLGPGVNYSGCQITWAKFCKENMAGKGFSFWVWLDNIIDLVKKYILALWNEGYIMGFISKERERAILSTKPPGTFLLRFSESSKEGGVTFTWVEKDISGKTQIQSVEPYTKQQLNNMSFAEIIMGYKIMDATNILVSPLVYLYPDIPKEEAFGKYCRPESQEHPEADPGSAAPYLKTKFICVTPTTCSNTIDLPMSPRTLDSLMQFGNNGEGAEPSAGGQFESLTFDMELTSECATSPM

In general, AC50 refers to the midpoint of the concentration-response curve, whichever way the signal moves. In the case of `CCCCOCN(C(=O)CCl)c1c(CC)cccc1CC`, the outcome was “inactive” in [1]; “inactive” with MYC, MYC (gene 4609); “inactive” in assay [2]; “inactive” in assay [3]; “inactive” in assay [4]; “inactive” in assay [5]. For the same molecule, the call in assay [7], in assay [8], in assay [9], in assay [10], in assay [11] and in assay [12] was inactive. Also, the outcome is “inactive” in assay [13]; “inactive” with TIMP1, TIMP1 (gene 7076); “inactive” in assay [14]. For the same molecule, the AC50 in assay [6] was 50 µM (active).

With `CCOc1nc(F)cc2nc(S(=O)(=O)Nc3c(Cl)cccc3Cl)nn12`, the outcome is “inactive” in assay [1]; “inactive” in the assay with MYC, MYC (gene 4609); “inactive” in assay [3]; “inactive” in [4]; “inactive” in [5]; “inactive” in assay [6]. Also, the result in [7], in assay [8], in assay [15], in assay [9], in [10] and in assay [11] was inactive. For the same molecule, the outcome in [12] is “inactive”; in assay [13], “inactive”; with TIMP1, TIMP1 (gene 7076), “inactive”; in assay [14], “inactive”. The concentration at half-maximal activity (AC50) in assay [2] is 50 µM (active).

In the case of `COc1ccc(-c2ccccc2)cc1NNC(=O)OC(C)C`, the outcome is “inactive” in [1]; “inactive” in the assay with MYC, MYC (gene 4609); “inactive” in [2]; “inactive” in assay [3]; “inactive” in assay [4]; “inactive” in assay [5]. Besides, the result in assay [6], in [7], in [8], in [9], in assay [10] and in [11] was inactive. For the same molecule, the outcome in [12] is “inactive”; in assay [13], “inactive”; with TIMP1, TIMP1 (gene 7076) it was “inactive”; in [14], “inactive”.

Take `Clc1nc(Cl)nc(Nc2ccccc2Cl)n1`: the outcome in assay [1] is “inactive”; with MYC, MYC (gene 4609), “inactive”; in assay [2] it was “inactive”; in [3], “inactive”; in [4] it was “inactive”; in assay [5] it was “inactive”. Moreover, the molecule was called inactive in [16], in assay [6], in assay [7], in assay [8], in assay [9] and in assay [10]. Further, the outcome is “inactive” in assay [11]; “inactive” in assay [12]; “inactive” in [13]; “inactive” in the assay with TIMP1, TIMP1 (gene 7076); “inactive” in assay [14].
